The results in this text go back to PubChem BioAssay (NCATS).

SMILES strings stand for the structures. Where “and” joins values, the source holds several entries; their conditions need not be identical. Equal entries are not always repeated. Records with an inconclusive call do not appear. Values without a mark were called inactive. Calls of active or inactive are those of the source. Calls follow the shape of the dose curve; as a rule, active = well fitted inhibition curve with a large enough effect; inconclusive = small, poorly fitted or top-dose-only effect; inactive = flat fitted curve, though single readings scatter.
% is scaled to controls: 0 for no effect and ±100 for the full control effect; potency is read from the fitted curve at half-maximal effect.

Ubiquitin carboxyl-terminal hydrolase 1 (Homo sapiens), sequence (O94782 whole entry, looked up): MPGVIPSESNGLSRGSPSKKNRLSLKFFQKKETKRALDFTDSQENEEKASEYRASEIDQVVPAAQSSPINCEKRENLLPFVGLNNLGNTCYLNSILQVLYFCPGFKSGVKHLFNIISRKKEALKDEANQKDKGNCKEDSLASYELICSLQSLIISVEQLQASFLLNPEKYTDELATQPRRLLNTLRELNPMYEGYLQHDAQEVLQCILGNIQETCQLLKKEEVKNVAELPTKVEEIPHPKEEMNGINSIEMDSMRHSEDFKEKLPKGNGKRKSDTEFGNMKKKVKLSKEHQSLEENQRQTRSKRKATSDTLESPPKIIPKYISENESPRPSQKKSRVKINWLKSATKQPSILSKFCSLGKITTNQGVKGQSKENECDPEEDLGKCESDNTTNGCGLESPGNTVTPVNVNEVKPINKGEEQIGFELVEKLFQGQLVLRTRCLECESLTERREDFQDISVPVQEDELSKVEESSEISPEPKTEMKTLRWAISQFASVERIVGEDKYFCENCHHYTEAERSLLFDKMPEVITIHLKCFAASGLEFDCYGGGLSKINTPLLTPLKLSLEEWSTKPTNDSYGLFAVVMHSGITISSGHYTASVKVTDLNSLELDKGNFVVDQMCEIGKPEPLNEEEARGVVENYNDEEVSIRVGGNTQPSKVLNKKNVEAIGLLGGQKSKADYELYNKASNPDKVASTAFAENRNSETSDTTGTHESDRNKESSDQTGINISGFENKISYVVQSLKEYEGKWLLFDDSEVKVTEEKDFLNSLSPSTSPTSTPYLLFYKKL

The target of this test is Ubiquitin carboxyl-terminal hydrolase 1 (Homo sapiens) (UniProt O94782). Briefly: Inhibitors of USP1/UAF1: Pilot qHTS (AID 504865). Also: nearly all actives have a fitted effect of over 35% in size.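 As to activity change, negative = inhibition: rhodamine fluorescence freed from ubiquitin-rhodamine substrate followed over time; top concentration of the series differs between compounds.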 As to conditions: purified USP1/UAF1, Ub-rhodamine cleavage fluorescence; series mostly up to 114 µM; activity change, negative = inhibition: at the top concentration. The source says:
Deubiquitinating enzymes (DUBs) are a class of enzymes that can cleave isopeptide bond formed between the C-terminal carboxylate of ubiquitin and a lysine side-chain amino group on the target protein. Among them, ubiquitin specific proteases (USPs) constitute the largest DUB family. Human USPs are emerging as promising targets for pharmacological intervention because of their connection to a number of human diseases, including prostate, colon and breast cancer (1, 2), pediatric acute lymphoblastic leukemia (3), and familial cylindromatosis (4). The advantage of inhibiting USPs lies in the potential specificity of therapeutic intervention that can lead to better efficacy and reduce nonspecific side effects.
In a collaboration between the University of Delaware and the NIH Chemical Genomics Center, a high-throughput screen assay was developed to screen for USP1/UAF1 inhibitors. This miniaturized assay has a fluorescent read-out and is used to screen the NIH Molecular Libraries Small Molecule Repository (MLSMR) in order to identify a small molecule that inhibits USP1.
NIH Chemical Genomics Center [NCGC]
NIH Molecular Libraries Probe Centers Network [MLPCN]
Assay Submitter (PI): Zhihao Zhuang, University of Delaware
1. Priolo, C., et al. (2006) The isopeptidase USP2a protects human prostate cancer from apoptosis. Cancer Res 66, 8625-8632
2. Popov, N., et al. (2007) The ubiquitin-specific protease USP28 is required for MYC stability. Nat Cell Biol 9, 765-774
3. De Pitta, C., et al. (2005) A leukemia-enriched cDNA microarray platform identifies new transcripts with relevance to the biology of pediatric acute lymphoblastic leukemia. Haematologica 90, 890-898
4. Kovalenko, A., et al. (2003) The tumour suppressor CYLD negatively regulates NF-kappaB signalling by deubiquitination. Nature 424, 801-805
3 microliters of reagents (buffer in columns 3 and 4 as negative control and 1nM USP1/UAF1 complex in columns 1, 2, and 5-48) are dispensed into Greiner black solid bottom 1536-well assay plates. Compounds are then transferred via Kalypsys pin tool equipped with 1536-pin array (10nl slotted pins, V&P Scientific, San Diego, CA). Following an incubation step of 15 min at room temperature, 1ul of Ub-Rho substrate (150nM final concentration) is added to initiate the reaction. The plates are immediately centrifuged at 1000 rpm for 15 seconds, and subsequently transferred to a ViewLux high-throughput CCD imager (PerkinElmer) wherein kinetic measurements of fluorescence are acquired using 480 nm excitation/540 nm emission filter set (6 reads every 60 seconds, see Table 1). All reagents are diluted in an assay buffer consisting of 50mM HEPES (pH 7.8), 0.5mM EDTA, 0.1 mg/ml BSA, 1mM TCEP, and 0.01% Tween-20.
In the case of `COC[C@H]1OC(=O)c2coc3c2[C@@]1(C)C1=C(C3=O)C2CCC(=O)[C@@]2(C)C[C@H]1OC(C)=O` (stereo not given in full), the “activity change, negative = inhibition” value is 52.2%.

As for `CC(=O)Nc1cc([As](=O)(O)O)ccc1O`, the “activity change, negative = inhibition” value was -2.89%.

As to `CC(=O)[C@H]1CC[C@H]2[C@@H]3CC[C@H]4C[C@H](O)CC[C@]4(C)[C@H]3C(=O)C[C@]12C`, the Potency entry was “inactive”.

Take `O=c1[nH]c2ccccc2n1CCCN1CCC(n2c(=O)[nH]c3cc(Cl)ccc32)CC1`: the Potency result was “inactive”.

With `O=C(NC(O)C(Cl)(Cl)Cl)NC(O)C(Cl)(Cl)Cl` (stereo not given), the “activity change, negative = inhibition” value is -1.51%.

On to `CCN(CC)CCOC(=O)C(O)(c1ccccc1)c1ccccc1`, for which the “activity change, negative = inhibition” value was 1.73%.

On to `Cc1cccc(C)c1NC1=NCCCS1`, for which the Potency result is “inactive”.

Take `CCC1C(=O)OCC1Cc1cncn1C` (stereo not given): the Potency result was “inactive”.

As for `NCCc1cc(O)c(O)cc1O`, the Potency is 50.1 µM (active).

Turning to `CC1OC(C)OC(C)O1` (stereo not given), the Potency result was “inactive”.

Turning to `Cc1ncc(CNC(=O)N(CCCl)N=O)c(N)n1`, the Potency result is “inactive”.

On to `CC(COc1ccccc1)N(CCCl)Cc1ccccc1` (stereo not given), for which the Potency entry was “inactive”.

With `CC[N+](CC)(CC)CC`, the Potency entry was “inactive”.

Regarding `C[C@]12C/C(=C/O)C(=O)C[C@@H]1CC[C@@H]1[C@@H]2CC[C@@]2(C)[C@H]1CC[C@]2(C)O`, the “activity change, negative = inhibition” value was -9.77%.

As for `CCN(C(C)=O)c1cccc(-c2ccnc3c(C#N)cnn23)c1`, the “activity change, negative = inhibition” value is 0.599%.

As for `OCCOc1ccccc1`, the “activity change, negative = inhibition” value is -14.1%.

As to `CCCN1CCC[C@@H]2Cc3[nH]ncc3C[C@H]21`, the Potency result is “inactive”.

Turning to `NCC(O)c1ccc(O)cc1` (stereo not given), the Potency entry is “inactive”.

`CC[N+]1(C)CCCC(OC(=O)C(O)(c2ccccc2)c2ccccc2)C1` (stereo not given): the “activity change, negative = inhibition” value was 1.34%.

With `Cn1c(CCCC(=O)O)nc2cc(N(CCCl)CCCl)ccc21`, the “activity change, negative = inhibition” value was -1.23%.

Take `Cc1ccc(S(=O)(=O)N[C@@H](CCCCN)C(=O)CCl)cc1`: the Potency is 50.1 µM (active) and 39.8 µM (active).

Turning to `CC(C)=CCOc1c2occc2cc2ccc(=O)oc12`, the “activity change, negative = inhibition” value was -3%.

Take `C=C1CC[C@@]2(O)[C@H]3Cc4ccc(O)c5c4[C@@]2(CCN3CC2CC2)[C@H]1O5`: the “activity change, negative = inhibition” value was -5.18%.

For `CN(C)CCc1ccc(O)cc1`, the “activity change, negative = inhibition” value is -9.32%.

`CCCC(C)(COC(N)=O)COC(=O)NC(C)C` (stereo not given): the Potency result is “inactive”.

Regarding `CC[C@@H](CO)NC(=O)[C@@H]1C=C2c3cccc4[nH]cc(c34)C[C@H]2N(C)C1`, the “activity change, negative = inhibition” value was -4.08%.

For the compound `NN=C(N)N`, the Potency entry is “inactive”.

For `CC(C)CC(N(C)C)C1(c2ccc(Cl)cc2)CCC1` (stereo not given), the “activity change, negative = inhibition” value is -8.58%.

On to `CC(O)(CS(=O)(=O)c1ccc(F)cc1)C(=O)Nc1ccc(C#N)c(C(F)(F)F)c1` (stereo not given), for which the “activity change, negative = inhibition” value is -13.5%.

In the case of `O=C1NCN(c2ccccc2)C12CCN(CC1COc3ccccc3O1)CC2` (stereo not given), the Potency result is “inactive”.

With `CN(C)CCN(C)CCc1ccc(Cl)c(Cl)c1`, the “activity change, negative = inhibition” value is -7.21%.

As for `OCCN1CCN(CCCN2c3ccccc3Sc3ccc(C(F)(F)F)cc32)CC1`, the Potency is 56.2 µM (active).

Regarding `NCC1(CC(=O)O)CCCCC1`, the “activity change, negative = inhibition” value is -4.08%.

On to `N#CC(C#N)=Cc1ccc(O)c(O)c1`, for which the “activity change, negative = inhibition” value is -3.93%.

As to `CC(C)NCC(O)c1ccccc1Cl` (stereo not given), the “activity change, negative = inhibition” value is -2.59%.

Turning to `O=C(O)c1ccc2[nH]cc(CCCCN3CC=C(c4ccccc4)CC3)c2c1`, the “activity change, negative = inhibition” value is -2.5%.

In the case of `C[C@]12CC[C@@H]3c4ccc(O)cc4C[C@@H](CCCCCCCCCS(=O)CCCC(F)(F)C(F)(F)F)[C@H]3[C@@H]1CC[C@@H]2O` (stereo not given in full), the “activity change, negative = inhibition” value was -13.8%.

As for `O=P1(NCCCl)OCCCN1CCCl` (stereo not given), the “activity change, negative = inhibition” value was -4.34% [at 54.9 µM].

As for `c1ccc2c(c1)OCC(C1=NCCN1)O2` (stereo not given), the Potency entry is “inactive”.

Regarding `CC[C@@H](CO)NC(=O)[C@@H]1C=C2c3cccc4c3c(cn4C)C[C@H]2N(C)C1`, the “activity change, negative = inhibition” value was 3.91%.
